Drawing on ChEMBL document CHEMBL4513216, “Probing the Open Global Health Chemical Diversity Library for Multistage-Active Starting Points for Next-Generation Antimalarials” (ACS Infect Dis, 2020), this text covers INHIBITION for 97 compounds.

The campaign covered roughly 65,000 compounds. About 2,100 (3.2%) showed an effect of 50% or more. The median lay at about -52%. Shown is part of a subset that was picked to be rich in strong results.

The test system of the assay is Plasmodium falciparum. The assay is described as follows: Screen against P. falciparum Asexual Blood Stage (ABS), at 5uM. Format: functional, Dd2. The following applies: tested at 5 uM.
Consider `Cn1ncc2c(NC3CCSC3)nc(-c3ccncc3)nc21` (configuration not stated), for which the INHIBITION is listed as 83.1%. With `Cc1ccccc1-n1cc(C2=CCN(CCn3cc[nH]c3=O)CC2)cn1` the figure was -111%.

Consider `FC(F)(F)c1cccc(C2(CNCc3cc[nH]c3)CCOCC2)c1`, for which the INHIBITION was determined as 75.1%. With `O=C(NCc1cc2n(n1)CCCNC2)C1(c2ccccc2)CCCCC1` the figure was 73.7%; with `Cc1ccc2c(c1)CCC21CCN(CCO)CC1`, 15.4%. Take `CN(C(=O)Cc1ccn(C)c1)C1CCCN(C2Cc3ccccc3C2)C1` (configuration not stated): the INHIBITION was found to be -32.4%.

Take `CC(C)N1CCC2(CC1)NC(=O)c1cc(Br)ccc1-n1nnnc12`: the INHIBITION is recorded as -84.6%. For the compound `CCc1ccccc1OCCN(C)C(=O)CN1CCCC1`, the INHIBITION is recorded as 75.4%.

With `COc1ccccc1-c1ncc(CN2CCCC[C@H](N(C)C)C2)s1`, the INHIBITION is 70.3%. With `CCCN1CCN(C(=O)c2cncnc2C)[C@H]2CS(=O)(=O)C[C@H]21`, the INHIBITION is -87.7%.

`CC(C)(C)n1cc(C2=CCN(CCN3CCCCCC3)CC2)cn1`: the INHIBITION is recorded as 71.5%. Consider `O=C(Cn1ccc2c(Cl)cccc21)N1CCC2(CC1)OCCO2`, for which the INHIBITION was -85.8%.

Regarding `c1cnc(N2CCO[C@H]3CN(CC4CCOCC4)C[C@H]32)nc1`, the INHIBITION is reported as -125%. For `CCN(CC1CN(Cc2nc(C3CC3)no2)CCO1)c1cccnn1` (configuration not stated), the INHIBITION was 73.3%.

On to `CN(c1ncccc1C#N)C1CCN(CCc2ccccn2)CC1`, for which the INHIBITION was determined as 20.6%.

For the compound `COCCN1CCOCC12CCN(C(=O)c1ccncc1)CC2`, the INHIBITION is -98.9%.

For `CN(CCc1ccccc1)Cc1nc2c(cnn2C)c(=O)[nH]1`, the INHIBITION is -38.8%. Next, `Cc1ncc2c(n1)CCCC2NC(=O)c1cnn(Cc2ccccc2)c1` (configuration not stated): -115%. Regarding `CN1CCn2c(-c3ccccc3)cnc2C12CCN(CC1CC1)CC2`, the INHIBITION is given as 80.9%. For the compound `Fc1ccccc1CC1CCN(Cc2ccccn2)CC1`, the INHIBITION is recorded as 70.4%. Next, `C[C@@H]1C[C@@H]2CCN(Cc3ccncc3)C[C@H]2O1`: -17.4%; `C[C@@H]1C[C@@H]2CCN(Cc3nccs3)C[C@H]2O1`: -26.9%; `O=C(Cc1ccc(F)c(Br)c1)N1CCN(CCO)CC1`: -1.34%. Next, `COCC(=O)NC[C@H]1C[C@@H]2CCN1C[C@@H]2c1cc(-c2cccs2)nn1C`: -43.2%. For `Fc1ccccc1-c1cccc(C2CCCN(C3CCOCC3)C2)n1` (configuration not stated), the INHIBITION is on record as 82.3%. `c1cnc(N2CCO[C@H]3CN(Cc4ccsc4)C[C@H]32)nc1`: the INHIBITION is reported as 35.9%.

With `CCNC(=O)[C@@H]1CN(Cc2ccccc2)C[C@H]1C(=O)c1ccc(F)cc1`, the INHIBITION turned out to be -30.5%.

Take `COc1ccc(CN2C[C@@H]3COC[C@@H](N4CCN(C)CC4)[C@@H]3C2)cc1`: the INHIBITION is 73.9%. Next, `O=C(Cc1csc(-c2ncccn2)n1)N1CCN2CCCCC2C1` (configuration not stated): -23.4%. With `COc1ccc(C(NCc2cccc(O)c2)C2CC2)cc1` (configuration not stated) the figure was 83.6%; with `O=C1CC[C@H]2[C@@H](CCN2Cc2ccco2)N1`, -46.7%; with `COc1ccc(CNC(C)Cn2cccn2)cc1F` (configuration not stated), -60.6%. `CN(C)C(=O)CN1CCO[C@H]2CN(c3ccccn3)C[C@H]21`: the INHIBITION is listed as -57.3%. As for `Cc1cc(-c2cc(S(=O)(=O)N3C[C@H](C4CC4)[C@@H](N)C3)c(C)s2)on1`, the INHIBITION came out at 71.2%. With `COc1cc(N2CC[C@@H]3OCCN(C)[C@H]3CC2)ncn1` the figure was -67.4%; with `Cc1oncc1C(=O)N[C@@H]1CN(C2CCC2)C[C@@H]2CCCO[C@@H]21`, -114%. Turning to `Cc1nn(C)c(C)c1C(C(=O)O)N1CC=C(c2ccccc2)CC1` (configuration not stated), the INHIBITION is -74.2%. With `COCC(O)CN(C)c1ccnc2cc(Br)ccc12` (configuration not stated) the figure was 94.4%; with `Cc1ccc(F)cc1CC(=O)N(CCN1CCOCC1)Cc1ccco1`, -12.9%; with `Cc1cc(C(C)NCCN2CCC(N(C)C)CC2)c(C)s1` (configuration not stated), 81.6%. On to `COc1ccc(C2SCC(=O)Nc3ccsc32)cc1OC` (configuration not stated), for which the INHIBITION was determined as -6.6%.

For the compound `CNc1cc(C)nc(NC2CCCN(C3Cc4ccccc4C3)C2)n1` (configuration not stated), the INHIBITION was 92.8%. Next, `N#CC1(c2ccccc2)CCN(C(=O)C2CCCN(CC(N)=O)C2)CC1` (configuration not stated): -116%; `CN1CCN(Cc2ccccc2Oc2nccc3occc23)CC1`: 77.4%; `CCN1CCCC(CNC(=O)C2(c3cc(C)cc(C)c3)CCC2)C1` (configuration not stated): 75.8%. As for `COc1cc(C2SCC(=O)Nc3[nH]ncc32)cc2c1OCO2` (configuration not stated), the INHIBITION is -86.5%. For the compound `COCCn1cc(C(=O)Nc2nc3c(s2)CCC3)c2ccccc21`, the INHIBITION is reported as -78.7%. For `CS(=O)(=O)CC1(CNc2ccc(C#N)c(C(F)(F)F)c2)CC1`, the INHIBITION was -27%.

As to `C[C@H]1C[C@H]2CN(Cc3ccccn3)CC[C@@H]2O1`, the INHIBITION was -8.95%.

In the case of `CCCC(=O)NS(=O)(=O)c1ccc(C#N)c(C(F)(F)F)c1`, the INHIBITION is -56%. Turning to `Cc1ccc(CN2CCO[C@H]3[C@@H](OCc4cccnc4)CC[C@@H]32)o1`, the INHIBITION was 3.59%. Next, `CCCNC1(c2ccc(Cl)cc2)CCOCC1`: 67.7%; `Cc1cc(-c2nn(C)c(Cl)c2CN2CCCCC(N)C2)no1` (configuration not stated): 70.3%.

Take `Cc1oc(-c2ccco2)nc1CC(=O)N1CCN(CC(C)(C)O)CC1`: the INHIBITION is given as -109%. For the compound `CN(C)C(=O)CN1CCOCC2(C1)CN(c1ncccn1)CCO2` (configuration not stated), the INHIBITION was -97%. Turning to `COc1cc(CNC(C)Cn2cccn2)cc(OC)c1OC` (configuration not stated), the INHIBITION is listed as -12.2%. Turning to `O=C(C1CCC1)N1CCO[C@@H]2CNC[C@@H]21`, the INHIBITION was determined as -39.2%. With `COc1ccccc1C1(NCc2c(C)nc3c(C)cccn23)CCCC1` the figure was 89.2%; with `Cc1nc(CN2CCO[C@@H]3CNCC[C@@H]3C2)cs1`, -15.7%. Take `Cc1ccc(Oc2cc(F)ccc2O[C@@H]2CCC[C@@H](N)[C@H]2O)cc1`: the INHIBITION was 91.1%. Consider `CC(NCCc1nccn1Cc1ccccc1)c1cccs1` (configuration not stated), for which the INHIBITION stood at 86.8%. Next, `CC(NCC1CCN(CCO)CC1)c1ccc(Cl)cc1` (configuration not stated): 93.9%; `Fc1ccc2[nH]c3c(c2c1)CCN1C(c2ccccn2)N2CCC31CC2` (configuration not stated): 81.2%. `Cc1nc(CN2C[C@@H]3CN(C(=O)Cc4ccccn4)C[C@@H]3C2)cs1`: the INHIBITION is -41.5%. For `O=C(Nc1cccnc1)[C@@H]1COC[C@H]2CN(C3CCCC3)C[C@H]21`, the INHIBITION was found to be -20.2%.

Consider `CCOC(=O)N1CCC(NC(C)Cc2cc(C)n[nH]2)CC1` (configuration not stated), for which the INHIBITION is given as -139%. Take `CC(C)c1cc(N2CC[C@H](F)C2)n2nccc2n1`: the INHIBITION was determined as 70.9%.

For the compound `Cc1nc(CNCc2c(C(C)C)nn(C)c2N2CCOCC2)cs1`, the INHIBITION is 71.7%. For the compound `Cc1cnc(NCCc2c[nH]cn2)nc1-c1ccnn1C`, the INHIBITION was -84%. For the compound `CC(Cn1cccn1)NCc1nc(-c2ccco2)no1` (configuration not stated), the INHIBITION was -82%.

Take `COCCN1CCN(c2cc(OC)ncn2)Cc2ccc(C)nc21`: the INHIBITION is on record as -102%. As to `O=C(CC1CC1)N[C@@H]1CN(Cc2cccnc2)C[C@@H]2CCCO[C@@H]21`, the INHIBITION stood at -42.5%. With `CN(Cc1ccco1)[C@@H]1CN(Cc2ccsc2)C[C@@H]2CCCO[C@@H]21` the figure was 76%; with `O=C1Nc2ccccc2C12CCCN(Cc1ccncc1)C2` (configuration not stated), -78.5%.

As to `C[C@@H]1CN(C(=O)C2CCS(=O)(=O)CC2)CC[C@@]1(O)C1CCOCC1`, the INHIBITION is 71.2%. Take `COc1ncccc1CN1C[C@@H]2COC[C@]2(COCC2CC2)C1`: the INHIBITION turned out to be 33.8%. `c1cc(CN2CCO[C@H]3[C@H](OCCN4CCCC4)CC[C@@H]32)ccn1`: the INHIBITION was -53.4%.

In the case of `c1cnc(N2CCCC3(CCN(CC4CCC4)C3)C2)nc1` (configuration not stated), the INHIBITION is 53.9%.

Take `O=C(c1ccccc1F)N1CC2(CCNCC2)c2cc(Cl)ccc21`: the INHIBITION was determined as 77%. Turning to `c1ccc(CN2CCN3C[C@H](Oc4cncnc4)C[C@H]3C2)nc1`, the INHIBITION was -102%. With `O=C1NC[C@H]2CN(Cc3ccccn3)CCN12` the figure was -9.08%; with `Cc1cc(CN2CC[C@H]3C[C@@H](c4nc(C5CC5)cs4)O[C@@H]3C2)no1`, 6.98%; with `c1ccc2c(c1)CCC21CN(CCc2ccncc2)CCO1` (configuration not stated), -30.5%. As for `Cc1cccc(CN2CCN3C(=O)NC[C@H]3C2)n1`, the INHIBITION was determined as -4.56%.

Regarding `COCC(=O)NC(C)Cc1ccc(Br)cc1` (configuration not stated), the INHIBITION is given as 17.4%. Next, `Cc1cc(CN2C[C@@H]3COC[C@]3(CNC(=O)c3ccco3)C2)no1`: -65.1%; `C[C@H]1C[C@@H]2CCN(CC3CCOCC3)C[C@H]2O1`: -49.5%; `Cc1cc(CC(=O)N2CCN(CC(C)C)[C@@H]3CS(=O)(=O)C[C@@H]32)ccc1F`: -48.2%. In the case of `Cc1cc(C)c(N(CC(O)CNCc2ccccc2)S(C)(=O)=O)c(C)c1` (configuration not stated), the INHIBITION came out at 70.4%. Regarding `Cc1cnc(N2CCCC3(CCCN(C)C3)C2)nc1` (configuration not stated), the INHIBITION is listed as -9.73%. For `CN1C[C@H]2N(c3ncccn3)CCC[C@@]2(C(=O)NCC2CC2)C1`, the INHIBITION is -48.6%.

`O=C(Nc1cccnc1)[C@H]1CN(Cc2nccs2)C[C@H]2OCC[C@@H]12`: the INHIBITION was -93.3%.

Take `CC(C)NC(=O)C1(Cc2ccccc2-c2ccccc2)CCCNC1` (configuration not stated): the INHIBITION is 76.7%. Regarding `COc1cccc(C2SCC(=O)Nc3ccsc32)c1` (configuration not stated), the INHIBITION is listed as -108%.

For the compound `CCc1nc(CC(=O)N2CCCC2CN2CCCC2)cs1` (configuration not stated), the INHIBITION is listed as -48.9%. On to `Fc1ccc(CNC2CCN(CCc3ccncc3)CC2)cc1F`, for which the INHIBITION is given as 89.8%. Next, `OCc1csc(N2CCCC(COc3cccc(F)c3)C2)n1` (configuration not stated): 81.2%.
